Experimental data published in PubChem BioAssay (NCATS).
Records with an inconclusive call do not appear. Calls of active or inactive are those of the source. Unless noted, calls come from the whole dose curve.

Experiments:
[1] = target: Estrogen receptor (Homo sapiens) (UniProt P03372); experiment: qHTS assay for small molecule agonists of estrogen receptor alpha signaling (AID 588514);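 note: 0% = vehicle only and 100% = reference agonist; nearly all actives have a fitted effect of over 70% in size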
How it was run: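 Efficacy is expressed against 20 nM 17-beta-estradiol (100%) and DMSO basal (0%); EC50 from Hill equation. Assay: beta-lactamase reporter in ER-alpha-UAS-bla HEK 293 cells, 18 h compound incubation, CCF4 detection.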

[2] = target: Glucocorticoid receptor (Homo sapiens) (UniProt P04150); experiment: qHTS assay for small molecule agonists of glucocorticoid receptor signaling (AID 588532; active = well fitted curve in the direction sought with a large enough effect in the signal ratio, with a control signal flat; the % refers to the signal ratio;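 note: 100% = dexamethasone at 0.1 µM and 0% = DMSO only wells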); conditions: HeLa MMTV-bla, beta-lactamase ratio, agonist, 18 h; activation: stronger effect = higher value, percent of dexamethasone control, DMSO zero
How it was run: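 Titration series, up to 92 uM, applied to GRE-bla HeLa cells for 18 h at 37 C. Detection by CCF4 FRET substrate after 2 h at RT.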

[3] = target: Peroxisome proliferator-activated receptor delta (Homo sapiens) (UniProt Q03181); experiment: qHTS assay for small molecule agonists of peroxisome proliferator-activated receptor delta signaling (AID 588534);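 note: 0% = DMSO basal wells and 100% = positive control agonist at 10 µM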
How it was run: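 Agonist-mode qHTS; reporter cells, 5 hrs 37 C pre-incubation; compound titration, 18 hrs 37 C; CCF4 dye, 2 hrs RT; fluorescence read. EC50/efficacy via Hill fit.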

[4] = target: Peroxisome proliferator-activated receptor gamma (Homo sapiens) (UniProt P37231); experiment: qHTS assay for small molecule agonists of peroxisome proliferator-activated receptor gamma signaling (AID 588536; active = well fitted curve in the direction sought with a large enough effect in the signal ratio, with a control signal flat, not every such curve was filed as active; the % refers to the signal ratio; note: potency is the fitted concentration of half-maximal effect;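 for activation: 0% = DMSO basal wells and 100% = rosiglitazone at 2 µM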)
How it was run: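 Beta-lactamase reporter read-out: CCF4 fluorescence (ex 405, em 460/530 nm) after 2 h at RT. HEK293 GeneBLAzer cells were treated for 16 h at 37 C. Hill fits gave EC50 and efficacy versus 2 uM rosiglitazone (100%) and DMSO (0%).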

[5] = target: Vitamin D3 receptor (Homo sapiens) (UniProt P11473); experiment: qHTS assay for small molecule antagonists of vitamin D receptor signaling (AID 588541); note: potency is the fitted concentration of half-maximal effect
How it was run: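 VDR-UAS-bla HEK293T cells (2000/well, 2% charcoal-stripped FBS) were treated with titrated compounds plus 1-alpha,25-dihydroxyvitamin D3 (50 nM or 3 nM final) for 16 h at 37 C. CCF4 beta-lactamase fluorescence was read; Hill fits gave IC50.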

[6] = target: Vitamin D3 receptor (Homo sapiens) (UniProt P11473); experiment: qHTS assay for small molecule agonists of vitamin D receptor signaling (AID 588543);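 note: 0% = DMSO basal and 100% = reference agonist control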
How it was run: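 Agonist-mode beta-lactamase reporter: HEK293T VDR-UAS-bla cells in charcoal-stripped 2% FBS, compound series 16 h 37 C, CCF4 2 h RT. EC50 from Hill fit, scaled against DMSO and 50 nM calcitriol control.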

[7] = target: Retinoic acid receptor RXR-alpha (Homo sapiens) (UniProt P19793); experiment: qHTS assay for small molecule agonists of retinoid X receptor alpha signaling (AID 588544);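 note: 0% = DMSO basal wells and 100% = reference agonist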
[8] = target: Thyroid hormone receptor beta (Homo sapiens) (UniProt P10828); experiment: qHTS assay for small molecule agonists of thyroid hormone receptor beta signaling (AID 588545);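 note: 0% = DMSO only and 100% = 10 nM T3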
How it was run: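 Compounds were tested as agonists in TR-UAS-bla-GripTite HEK 293 cells. After 18 hrs at 37 C, CCF4 substrate was added and fluorescence read after 2 hrs at room temperature.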

[9] = qHTS assay for small molecule antagonists of retinoid X receptor alpha signaling (AID 588546; active = well fitted inhibition curve with a large enough effect in the signal ratio, with a control signal flat, not every such curve was filed as active; the % refers to the signal ratio;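 note: cells stimulated with 9-cis-retinoic acid as agonist; % is set by controls: 0 for no effect and ±100 for the full control effect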); conditions: HEK293T RXRa-UAS-bla, beta-lactamase ratio, antagonist mode; measured here: W530 green channel, cytotoxicity proxy
How it was run: (§1)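 Beta-lactamase reporter inhibition, read as CCF4 fluorescence ratio (ex 405, em 460/530 nm) after 2 h at RT. HEK293T UAS-bla cells, 2500/well, were stimulated with 9-cis-RA at 500 or 100 nM final alongside test compound for 18 h at 37 C.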

[10] = target: Retinoic acid receptor RXR-alpha (Homo sapiens) (UniProt P19793); experiment: as above; conditions: HEK293T RXRa-UAS-bla, beta-lactamase ratio, antagonist mode
How it was run: as §1

[11] = qHTS assay for small molecule activators of the p53 signaling pathway (AID 651743; active = well fitted activation curve with a large enough effect in the signal ratio, not every such curve was filed as active; the % refers to the signal ratio; note: series mostly up to about 92 µM; % of control where 0% means no effect); conditions: HCT-116 p53RE-bla, beta-lactamase FRET ratio, 16 h; activation: stronger effect = higher value
How it was run: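 Agonist-mode quantitative HTS in HCT-116 cells carrying a p53-response-element beta-lactamase reporter; 16 h compound treatment at 37 C, then FRET substrate loading for 2 h at room temperature and fluorescence read.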

[12] = qHTS assay for environmental chemicals that activate the Aryl hydrocarbon Receptor (AhR) signaling pathway (AID 651777; active = well fitted curve in the direction sought with a large enough effect; an effect the other way counts as inactive or inconclusive; note: % of control where 0% means no effect; nearly all actives have a fitted effect of over 15% in size); conditions: 1A2-DRE human hepatoma cells, luciferase, 24 h; activation: stronger effect = higher value
How it was run: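 Luminescence read-out: One-Glo added for 30 min at RT after 24 hr compound treatment (37 C, 5% CO2) of human hepatoma cells expressing a DRE/CYP1A2 promoter–luciferase reporter; increased signal indicates AhR activation.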

[13] = target: Peroxisome proliferator-activated receptor alpha (Homo sapiens) (UniProt Q07869); experiment: qHTS assay for small molecule agonists of the peroxisome proliferator-activated receptor alpha (PPARalpha) signaling pathway (AID 651778; active = well fitted curve in the direction sought with a large enough effect; an effect the other way counts as inactive or inconclusive; note: % of control where 0% means no effect); conditions: PathHunter PPARalpha complementation, chemiluminescence, 6 h; max response: stronger effect = higher value
How it was run: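 Cells plated at 2,000/well and held overnight at 37 C, 5% CO2, then compound added by pin tool for 6 hr; after PathHunter detection reagent and 60 min at room temperature, chemiluminescence from enzyme complementation was read.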

[14] = qHTS assay for small molecule agonists of the antioxidant response element (ARE) signaling pathway measured by Nrf2-dependant transcriptional activity (AID 720636; active = well fitted curve in the direction sought with a large enough effect in the repeat runs; an effect the other way counts as inactive or inconclusive; note: potency is the fitted concentration of half-maximal effect;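 for activation: HepG2 cells with an ARE-driven luciferase reporter; % of control where 0% means no effect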)
How it was run: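 HepG2 ARE-luc reporter line, 1% dialyzed FBS; 6 hr attachment at 37 C, compound pinned in, 16 hr at 37 C/5% CO2; ONE-Glo, 30 min RT, luminescence read.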

[15] = qHTS assay for small molecule agonists of the antioxidant response element (ARE) signaling pathway measured by Nrf2-dependant transcriptional activity - cell viability counter screen (AID 720653; active = well fitted curve in the direction sought with a large enough effect in the repeat runs; an effect the other way counts as inactive or inconclusive; note: % is set by controls: 0 for no effect and ±100 for the full control effect); conditions: ARE-bla HepG2 viability, CellTiter-Glo ATP luminescence, 16 h; max response: stronger effect = lower value
How it was run: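 ARE-bla HepG2 cells (2,000/well) rested 5 hrs at 37C/5% CO2, then exposed to compounds in DMSO for 16 hrs. Viability was read in the same wells as intracellular ATP by luminescence, 30 min at room temperature after reagent addition.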

[16] = qHTS assay for cell viability of HEK293 cells (AID 743288; active = well fitted curve in the direction sought with a large enough effect; an effect the other way counts as inactive or inconclusive; note: % is set by controls: 0 for no effect and ±100 for the full control effect; nearly all actives have a fitted effect of over 50% in size); conditions: ATP luminescence (CellTiter-Glo), 18 h; max response: stronger effect = lower value
How it was run: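 Readout is luciferase-coupled ATP content (CellTiter-Glo luminescence, 30 min room temperature) as a measure of metabolically competent cells. Parental HEK293 cells were plated 5 h or more before compound addition, then treated 18 h at 37 C.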

[17] = qHTS assay for cell viability of the p53RE-bla HCT-116 cell line (AID 743292; active = well fitted curve in the direction sought with a large enough effect; an effect the other way counts as inactive or inconclusive; note: % is set by controls: 0 for no effect and ±100 for the full control effect; nearly all actives have a fitted effect of over 55% in size)
How it was run: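 Luminescent ATP quantitation (CellTiter-Glo) served as the viability read-out; reagent was added after 16 h compound exposure at 37 C and read after 30 min at room temperature. Cells: p53RE-bla HCT-116, 4,000 per well.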

[18] = target: Nuclear receptor subfamily 1 group I member 2 (Rattus norvegicus) (UniProt Q9R1A7); experiment: qHTS assay for small molecule activators of the rat pregnane X receptor (rPXR) signaling pathway (AID 651751; call rule not given here; note: 0% is about no effect); conditions: rPXR reporter cells, luciferase (One-Glo), 24 h
[19] = target: Peroxisome proliferator-activated receptor delta (Homo sapiens) (UniProt Q03181); experiment: qHTS assay for small molecule antagonists of peroxisome proliferator-activated receptor delta signaling (AID 588535; active = well fitted inhibition curve with a large enough effect in the signal ratio, with a control signal flat, not every such curve was filed as active; the % refers to the signal ratio)
How it was run: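 Inhibition of PPAR-delta response element-driven beta-lactamase expression is measured in HEK293T cells exposed to a compound titration series for 18 hrs at 37 C. Half-maximal inhibition comes from Hill equation fitting.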

[20] = qHTS assay for small molecule activators of the nuclear factor-kappa B (NF-kB) signaling pathway (AID 651749; active = well fitted activation curve with a large enough effect in the signal ratio; the % refers to the signal ratio; note: series mostly up to about 77 µM; % of control where 0% means no effect); conditions: NF-kB-bla ME-180 cells, beta-lactamase FRET ratio, 16 h; activation: stronger effect = higher value
How it was run: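 Human ME-180 cervical cells with an NF-kB-bla construct; compounds added via 23 nL pin transfer, DMSO as vehicle; incubation 16 hr. Reporter activity measured by FRET disruption.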

Sequence of Thyroid hormone receptor beta (Homo sapiens) (P10828 whole entry, looked up): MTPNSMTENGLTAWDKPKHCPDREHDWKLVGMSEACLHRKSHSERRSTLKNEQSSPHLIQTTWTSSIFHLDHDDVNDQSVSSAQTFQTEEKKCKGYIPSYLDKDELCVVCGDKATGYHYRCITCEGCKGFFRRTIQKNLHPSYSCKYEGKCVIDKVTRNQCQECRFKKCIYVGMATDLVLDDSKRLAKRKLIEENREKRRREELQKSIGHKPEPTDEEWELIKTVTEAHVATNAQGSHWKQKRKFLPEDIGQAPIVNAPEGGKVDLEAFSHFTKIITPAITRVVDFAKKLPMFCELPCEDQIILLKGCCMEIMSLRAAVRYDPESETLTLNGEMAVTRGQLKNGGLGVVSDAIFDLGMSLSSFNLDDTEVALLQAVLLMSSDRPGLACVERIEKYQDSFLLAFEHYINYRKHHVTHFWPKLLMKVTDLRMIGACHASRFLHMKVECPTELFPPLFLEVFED
Sequence of Peroxisome proliferator-activated receptor delta (Homo sapiens) (Q03181 whole entry, looked up): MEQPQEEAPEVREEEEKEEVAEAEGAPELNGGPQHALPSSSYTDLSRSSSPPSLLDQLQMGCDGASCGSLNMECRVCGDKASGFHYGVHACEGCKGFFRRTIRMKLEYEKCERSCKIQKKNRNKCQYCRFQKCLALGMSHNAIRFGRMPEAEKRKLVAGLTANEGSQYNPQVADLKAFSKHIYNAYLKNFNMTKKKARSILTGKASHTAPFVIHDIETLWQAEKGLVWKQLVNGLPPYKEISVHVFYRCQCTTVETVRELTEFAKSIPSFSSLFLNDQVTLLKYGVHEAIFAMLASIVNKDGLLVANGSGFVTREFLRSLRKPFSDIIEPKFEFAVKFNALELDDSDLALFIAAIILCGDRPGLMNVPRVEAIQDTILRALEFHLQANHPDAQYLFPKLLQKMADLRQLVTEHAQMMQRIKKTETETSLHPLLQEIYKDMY
Sequence of Estrogen receptor (Homo sapiens) (P03372 whole entry, looked up): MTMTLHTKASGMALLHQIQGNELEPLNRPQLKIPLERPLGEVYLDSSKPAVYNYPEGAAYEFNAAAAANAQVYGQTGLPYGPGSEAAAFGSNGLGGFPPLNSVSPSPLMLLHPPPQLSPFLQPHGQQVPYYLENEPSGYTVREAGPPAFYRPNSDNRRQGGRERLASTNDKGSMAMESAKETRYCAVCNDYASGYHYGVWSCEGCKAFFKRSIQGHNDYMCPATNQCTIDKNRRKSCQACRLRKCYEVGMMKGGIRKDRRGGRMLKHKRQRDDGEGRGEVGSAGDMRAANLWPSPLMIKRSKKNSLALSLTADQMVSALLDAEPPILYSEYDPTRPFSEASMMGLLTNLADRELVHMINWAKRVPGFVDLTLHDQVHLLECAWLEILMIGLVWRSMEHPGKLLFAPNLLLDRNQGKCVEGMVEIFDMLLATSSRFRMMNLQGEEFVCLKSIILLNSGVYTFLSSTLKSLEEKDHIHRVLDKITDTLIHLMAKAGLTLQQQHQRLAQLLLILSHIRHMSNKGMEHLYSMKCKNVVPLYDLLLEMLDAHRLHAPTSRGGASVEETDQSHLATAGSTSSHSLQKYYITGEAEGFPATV
Sequence of Glucocorticoid receptor (Homo sapiens) (P04150 whole entry, looked up): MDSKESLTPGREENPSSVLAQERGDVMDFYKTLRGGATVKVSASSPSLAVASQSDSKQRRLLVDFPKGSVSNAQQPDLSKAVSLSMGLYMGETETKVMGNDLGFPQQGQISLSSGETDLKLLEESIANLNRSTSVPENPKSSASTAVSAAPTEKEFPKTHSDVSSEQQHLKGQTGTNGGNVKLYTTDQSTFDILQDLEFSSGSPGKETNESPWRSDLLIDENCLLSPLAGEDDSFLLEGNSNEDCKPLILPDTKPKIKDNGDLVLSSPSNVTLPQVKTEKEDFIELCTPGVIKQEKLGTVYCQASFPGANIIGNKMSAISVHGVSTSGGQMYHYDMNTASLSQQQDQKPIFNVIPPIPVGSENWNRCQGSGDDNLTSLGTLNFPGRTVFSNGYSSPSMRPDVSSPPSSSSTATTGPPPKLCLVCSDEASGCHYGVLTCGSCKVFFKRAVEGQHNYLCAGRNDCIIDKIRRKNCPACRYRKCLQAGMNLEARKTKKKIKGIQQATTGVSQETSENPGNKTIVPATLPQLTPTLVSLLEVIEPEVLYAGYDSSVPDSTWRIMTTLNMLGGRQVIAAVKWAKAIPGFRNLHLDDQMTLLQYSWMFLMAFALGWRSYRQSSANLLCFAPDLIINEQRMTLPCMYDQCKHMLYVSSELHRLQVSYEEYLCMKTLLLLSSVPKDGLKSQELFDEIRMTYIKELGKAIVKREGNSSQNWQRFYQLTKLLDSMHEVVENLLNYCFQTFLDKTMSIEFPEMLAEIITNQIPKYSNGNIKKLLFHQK
Sequence of Retinoic acid receptor RXR-alpha (Homo sapiens) (P19793 whole entry, looked up): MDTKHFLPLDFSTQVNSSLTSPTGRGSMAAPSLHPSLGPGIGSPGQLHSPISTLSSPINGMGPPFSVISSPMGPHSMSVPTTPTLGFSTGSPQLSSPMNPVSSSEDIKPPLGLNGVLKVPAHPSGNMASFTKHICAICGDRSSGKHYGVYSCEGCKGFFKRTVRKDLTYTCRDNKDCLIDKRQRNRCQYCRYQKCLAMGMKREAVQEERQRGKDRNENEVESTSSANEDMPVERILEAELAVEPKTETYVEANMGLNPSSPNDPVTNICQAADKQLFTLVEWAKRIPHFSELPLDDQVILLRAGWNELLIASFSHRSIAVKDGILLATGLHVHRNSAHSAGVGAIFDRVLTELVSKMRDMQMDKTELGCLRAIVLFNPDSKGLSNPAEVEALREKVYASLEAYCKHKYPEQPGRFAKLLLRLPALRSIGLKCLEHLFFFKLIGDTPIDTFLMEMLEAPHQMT
Sequence of Vitamin D3 receptor (Homo sapiens) (P11473 whole entry, looked up): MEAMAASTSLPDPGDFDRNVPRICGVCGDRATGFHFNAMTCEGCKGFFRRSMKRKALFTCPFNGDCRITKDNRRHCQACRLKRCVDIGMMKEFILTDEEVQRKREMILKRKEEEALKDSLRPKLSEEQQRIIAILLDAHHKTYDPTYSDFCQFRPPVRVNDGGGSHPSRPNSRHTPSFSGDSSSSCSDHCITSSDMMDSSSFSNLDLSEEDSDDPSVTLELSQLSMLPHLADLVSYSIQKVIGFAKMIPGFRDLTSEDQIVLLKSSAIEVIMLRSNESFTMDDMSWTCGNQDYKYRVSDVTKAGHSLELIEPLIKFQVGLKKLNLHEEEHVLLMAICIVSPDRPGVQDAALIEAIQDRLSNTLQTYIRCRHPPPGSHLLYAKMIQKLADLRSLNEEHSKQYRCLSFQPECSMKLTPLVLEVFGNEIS
Sequence of Nuclear receptor subfamily 1 group I member 2 (Rattus norvegicus) (Q9R1A7 whole entry, looked up): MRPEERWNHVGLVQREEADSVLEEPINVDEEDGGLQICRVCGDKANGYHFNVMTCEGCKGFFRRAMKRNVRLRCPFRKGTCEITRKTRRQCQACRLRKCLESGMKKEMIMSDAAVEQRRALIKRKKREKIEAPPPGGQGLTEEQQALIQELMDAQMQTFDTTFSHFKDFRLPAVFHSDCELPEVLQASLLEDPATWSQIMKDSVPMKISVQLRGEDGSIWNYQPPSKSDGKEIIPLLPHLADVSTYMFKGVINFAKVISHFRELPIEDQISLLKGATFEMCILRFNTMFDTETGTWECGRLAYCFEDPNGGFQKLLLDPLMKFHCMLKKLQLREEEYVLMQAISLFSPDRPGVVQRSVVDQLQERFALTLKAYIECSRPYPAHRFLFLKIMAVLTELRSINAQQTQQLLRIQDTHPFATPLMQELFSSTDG
Sequence of Peroxisome proliferator-activated receptor gamma (Homo sapiens) (P37231 whole entry, looked up): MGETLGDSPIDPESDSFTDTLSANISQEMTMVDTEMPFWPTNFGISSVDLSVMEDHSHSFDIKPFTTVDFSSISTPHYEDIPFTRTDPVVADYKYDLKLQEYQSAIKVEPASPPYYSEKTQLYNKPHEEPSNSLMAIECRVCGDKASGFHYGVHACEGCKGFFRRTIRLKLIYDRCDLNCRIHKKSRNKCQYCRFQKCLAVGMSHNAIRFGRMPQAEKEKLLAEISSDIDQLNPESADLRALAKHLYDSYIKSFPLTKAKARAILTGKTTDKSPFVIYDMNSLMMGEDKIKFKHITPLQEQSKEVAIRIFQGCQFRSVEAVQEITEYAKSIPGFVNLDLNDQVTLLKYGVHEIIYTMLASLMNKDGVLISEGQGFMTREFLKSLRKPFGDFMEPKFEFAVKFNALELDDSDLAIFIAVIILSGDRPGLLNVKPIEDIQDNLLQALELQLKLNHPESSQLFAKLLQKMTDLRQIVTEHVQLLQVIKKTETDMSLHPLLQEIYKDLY
Sequence of Peroxisome proliferator-activated receptor alpha (Homo sapiens) (Q07869 whole entry, looked up): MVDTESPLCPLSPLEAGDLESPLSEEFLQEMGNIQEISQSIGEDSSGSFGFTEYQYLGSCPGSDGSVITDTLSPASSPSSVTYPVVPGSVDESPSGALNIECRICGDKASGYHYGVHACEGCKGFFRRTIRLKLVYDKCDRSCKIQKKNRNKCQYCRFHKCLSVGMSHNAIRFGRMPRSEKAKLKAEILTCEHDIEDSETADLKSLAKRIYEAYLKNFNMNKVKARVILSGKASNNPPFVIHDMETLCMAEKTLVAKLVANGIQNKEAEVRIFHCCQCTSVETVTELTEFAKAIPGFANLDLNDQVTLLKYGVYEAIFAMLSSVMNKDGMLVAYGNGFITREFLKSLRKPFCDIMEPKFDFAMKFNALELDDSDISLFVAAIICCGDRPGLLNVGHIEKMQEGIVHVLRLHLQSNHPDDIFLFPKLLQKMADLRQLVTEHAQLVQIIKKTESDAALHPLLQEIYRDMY

CC1(C)CC/C(=C\c2ccc(Cl)cc2)C1(O)Cn1cncn1 (configuration not stated)
inactive: Potency [1] | activation [2] -0.523% | outcome [3] | Potency [4] | Potency [5] | outcome [6] | Potency [7] | Potency [8] | max response [10] -37.6% | activation [11] -1.43% | activation [12] 7.02% | max response [13] 0.489% | Potency [14] | max response [15] -5.93% | max response [16] -11.5% | Potency [17] | max response [18] 12.5%
5.05%: max response [9]

CCc1cc(C)cc(CC)c1-c1c(OC(=O)C(C)(C)C)n2n(c1=O)CCOCC2
0.581%: max response [9]
inactive: Potency [1] | activation [2] -0.342% | outcome [3] | Potency [19] | Potency [4] | Potency [5] | Potency [7] | max response [10] 4.99% | activation [11] -4.38% | activation [20] -1.54% | activation [12] 2.1% | max response [13] -1.33% | max response [15] 0.802% | max response [16] -3.66% | Potency [17] | max response [18] 1.04%

COP(=O)(OC)OC(Br)C(Cl)(Cl)Br (configuration not stated)
inactive: Potency [1] | activation [2] -8% | outcome [3] | Potency [19] | outcome [6] | Potency [8] | max response [13] -1.63% | max response [15] -24% | Potency [17]
active: Potency [4] 22.4 µM | Potency [5] 44.7 µM | Potency [14] 68.6 µM

CC(C)[C@@H](Nc1ccc(C(F)(F)F)cc1Cl)C(=O)OC(C#N)c1cccc(Oc2ccccc2)c1 (some centres not stated)
inactive: Potency [1] | activation [2] -3.97% | outcome [6] | Potency [8] | activation [12] 0.736% | max response [13] -1.14% | Potency [14] | max response [15] -3.6% | max response [16] -27.3% | Potency [17]

COc1cc(OC)nc(NC(=O)NS(=O)(=O)c2cc(NC=O)ccc2C(=O)N(C)C)n1
inactive: activation [2] -12.6% | outcome [3] | Potency [19] | Potency [4] | Potency [5] | outcome [6] | Potency [7] | Potency [8] | max response [10] 14.5% | activation [11] -3.45% | activation [20] 1.99% | activation [12] -3.78% | max response [13] -4.09% | Potency [14] | max response [15] 11% | max response [16] -24.7% | max response [18] -9.56%
-2.91%: max response [9]

CCOP(=S)(OCC)SCSP(=S)(OCC)OCC
inactive: Potency [1] | activation [2] -1.05% | outcome [3] | Potency [19] | Potency [4] | Potency [5] | outcome [6] | Potency [8] | max response [10] -4.31% | activation [11] -5.14% | activation [20] -2.5% | activation [12] 3.33% | max response [13] -1.9% | Potency [14] | max response [15] -0.915% | max response [16] -18.3% | Potency [17]
-10.3%: max response [9]

Brc1ccc(Oc2ccccc2)cc1
-7.34%: max response [9]
inactive: Potency [1] | activation [2] 1.51% | outcome [3] | Potency [19] | Potency [4] | Potency [5] | outcome [6] | Potency [7] | max response [10] 1.13% | activation [11] 1.17% | activation [20] -2.79% | activation [12] -0.643% | max response [13] -0.584% | Potency [14] | max response [15] -10.2% | max response [16] -5.38% | Potency [17] | max response [18] -2.47%

CNP(=O)(OC)Oc1ccc(C(C)(C)C)cc1Cl (configuration not stated)
2.01%: max response [9]
inactive: Potency [1] | activation [2] 0.207% | outcome [3] | Potency [19] | Potency [5] | outcome [6] | Potency [7] | Potency [8] | max response [10] 11.9% | activation [11] 6.28% | activation [20] 1.2% | activation [12] 5.81% | max response [13] -2.32% | max response [15] 8.45% | max response [16] -10.1% | Potency [17] | max response [18] 11.5%

CCCOc1nn(C(=O)NS(=O)(=O)c2ccccc2C(=O)OC)c(=O)n1C
-18%: max response [9]
inactive: activation [2] -2.11% | outcome [3] | Potency [19] | Potency [4] | Potency [5] | outcome [6] | Potency [8] | max response [10] -2.92% | activation [11] 0.234% | activation [20] -2.67% | activation [12] 0.148% | max response [13] 0.0457% | Potency [14] | max response [15] -11.6% | max response [16] -4.57% | Potency [17] | max response [18] 4.67%

CC(C)(C)C(O)/C(=C\c1ccc(Cl)cc1Cl)n1cncn1 (configuration not stated)
inactive: Potency [1] | outcome [3] | Potency [5] | Potency [8] | activation [11] 9.12% | activation [12] 6.02% | Potency [14] | max response [15] -10.7% | max response [16] -6.74%

N#CN=C1SCCN1Cc1ccc(Cl)nc1
inactive: Potency [1] | activation [2] 0.0374% | outcome [3] | Potency [19] | Potency [4] | Potency [7] | Potency [8] | max response [10] -3.64% | activation [11] 1.82% | activation [20] -0.492% | activation [12] 1.96% | max response [13] -1.13% | Potency [14] | max response [15] -4.44% | max response [16] 1.43% | Potency [17] | max response [18] 2.62%
-7.22%: max response [9]

CC1(C)CON(Cc2ccccc2Cl)C1=O
inactive: Potency [1] | outcome [3] | Potency [19] | Potency [4] | Potency [5] | Potency [7] | Potency [8] | max response [10] -4.63% | activation [11] -1.76% | activation [20] 0.414% | activation [12] 5.31% | max response [13] 0.0347% | max response [15] -9.67% | max response [16] -8.49% | Potency [17] | max response [18] 13.2%
-9.42%: max response [9]
